Among all 5,500 compounds or so, about 2,000 (36%) were called active. Not shown: some 18% with an inconclusive outcome. The list shows a part of the results. Unmarked numbers belong to inactive results. Cut-off read from the data, not from the text of the source: active = normalized growth mostly below about 0.91 (no sharp cut-off); inconclusive = no clear call, values can overlap the other calls; inactive = mostly above about 0.92.
Test: chemical genetic growth profiling, strain panel (AID 1159580);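 note: tested at 20 µM; growth read once vehicle control cultures reached saturation at 30 °C; 1 = growth at the plate median or of vehicle wells; lower values mean less growth of the strain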
Settings: growth OD

Structure (SMILES): NC[C@H](O)c1ccc(O)c(O)c1
- normalized growth (S. cerevisiae deletion strains, locus YJR066W, strain TOR1, hits give low values): 0.934
- normalized growth (S. cerevisiae deletion strains, locus YJR075W, strain HOC1, hits give low values): 1.02
- normalized growth (S. cerevisiae deletion strains, locus YKL009W, strain mrt4, hits give low values): 1
- normalized growth (S. cerevisiae deletion strains, locus YKL068W, hits give low values): 1.01
- normalized growth (S. cerevisiae deletion strains, locus YKL085W, strain MDH1 (second series), hits give low values): 1.01
- normalized growth (S. cerevisiae deletion strains, locus YKL085W, strain MDH1, hits give low values): 1.01
- normalized growth (S. cerevisiae deletion strains, locus YKL160W, strain elf1, hits give low values): 1.02
- normalized growth (S. cerevisiae deletion strains, locus YKL190W, strain CNB1, hits give low values): 1.01
- normalized growth (S. cerevisiae deletion strains, locus YKR001C, strain vps1, hits give low values): 0.999
- normalized growth (S. cerevisiae deletion strains, locus YKR026C, strain gcn3, hits give low values): 1
- normalized growth (S. cerevisiae deletion strains, locus YKR091W, strain srl3, hits give low values): 1.01
- normalized growth (S. cerevisiae deletion strains, locus YLL001W, strain dnm1, hits give low values): 1.02
- normalized growth (S. cerevisiae deletion strains, locus YLL026W, hits give low values): 1.02
- normalized growth (S. cerevisiae deletion strains, locus YLL041C, strain sdh2, hits give low values): 1
- normalized growth (S. cerevisiae deletion strains, locus YLR027C, strain aat2, hits give low values): 1.01
- normalized growth (S. cerevisiae deletion strains, locus YLR039C, strain RIC1, hits give low values): 1
- normalized growth (S. cerevisiae deletion strains, locus YLR058C, strain SHM2, hits give low values): 1.01
- normalized growth (S. cerevisiae deletion strains, locus YLR102C, strain apc9, hits give low values): 1.02
- normalized growth (S. cerevisiae deletion strains, locus YLR113W, strain HOG1, hits give low values): 0.97
- normalized growth (S. cerevisiae deletion strains, locus YLR221C, strain rsa3, hits give low values): 1.01
- normalized growth (S. cerevisiae deletion strains, locus YLR258W, strain gsy2, hits give low values): 1.01
- normalized growth (S. cerevisiae deletion strains, locus YLR262C, strain YPT6 (second series), hits give low values): 1.02
- normalized growth (S. cerevisiae deletion strains, locus YLR262C, strain YPT6, hits give low values): 1.04
- normalized growth (S. cerevisiae deletion strains, locus YLR268W, strain sec22, hits give low values): 1.04
- normalized growth (S. cerevisiae deletion strains, locus YLR320W, strain mms22, hits give low values): 1.04
- normalized growth (S. cerevisiae deletion strains, locus YLR330W, strain CHS5, hits give low values): 1.01
- normalized growth (S. cerevisiae deletion strains, locus YLR342W, strain FKS1 (second series), hits give low values): 1.01
- normalized growth (S. cerevisiae deletion strains, locus YLR342W, strain FKS1, hits give low values): 1.01
- normalized growth (S. cerevisiae deletion strains, locus YLR357W, strain rsc2, hits give low values): 0.938
- normalized growth (S. cerevisiae deletion strains, locus YLR370C, strain arc18, hits give low values): 1.01
- normalized growth (S. cerevisiae deletion strains, locus YLR371W, strain rom2, hits give low values): 1.03
- normalized growth (S. cerevisiae deletion strains, locus YLR384C, strain iki3, hits give low values): 1
- normalized growth (S. cerevisiae deletion strains, locus YLR418C, strain cdc73, hits give low values): 1
- normalized growth (S. cerevisiae deletion strains, locus YML016C, strain PPZ1, hits give low values): 1
- normalized growth (S. cerevisiae deletion strains, locus YML032C, strain rad52, hits give low values): 1.02
- normalized growth (S. cerevisiae deletion strains, locus YML120C, strain ndi1, hits give low values): 1
- normalized growth (S. cerevisiae deletion strains, locus YML124C, strain tub3, hits give low values): 1.01
- normalized growth (S. cerevisiae deletion strains, locus YMR058W, strain fet3, hits give low values): 0.841 (active)
- normalized growth (S. cerevisiae deletion strains, locus YMR078C, strain ctf18, hits give low values): 1.02
- normalized growth (S. cerevisiae deletion strains, locus YMR125W, strain sto1, hits give low values): 0.952
- normalized growth (S. cerevisiae deletion strains, locus YMR129W, hits give low values): 0.993
- normalized growth (S. cerevisiae deletion strains, locus YMR205C, strain PFK2, hits give low values): 1.06
- normalized growth (S. cerevisiae deletion strains, locus YMR223W, strain ubp8, hits give low values): 0.99
- normalized growth (S. cerevisiae deletion strains, locus YMR231W, strain pep5, hits give low values): 0.995
- normalized growth (S. cerevisiae deletion strains, locus YMR263W, strain SAP30, hits give low values): 1.01
- normalized growth (S. cerevisiae deletion strains, locus YMR307W, strain GAS1, hits give low values): 0.979
- normalized growth (S. cerevisiae deletion strains, locus YNL067W, strain RPL9B, hits give low values): 1.01
- normalized growth (S. cerevisiae deletion strains, locus YNL071W, strain lat1, hits give low values): 0.997
- normalized growth (S. cerevisiae deletion strains, locus YNL183C, strain NPR1, hits give low values): 0.948
- normalized growth (S. cerevisiae deletion strains, locus YNL209W, strain ssb2, hits give low values): 0.999
- normalized growth (S. cerevisiae deletion strains, locus YNL233W, strain BNI4, hits give low values): 1.01
- normalized growth (S. cerevisiae deletion strains, locus YNL248C, strain rpa49, hits give low values): 0.978
- normalized growth (S. cerevisiae deletion strains, locus YNL250W, strain rad50, hits give low values): 1.01
- normalized growth (S. cerevisiae deletion strains, locus YNL271C, strain bni1, hits give low values): 1.01
- normalized growth (S. cerevisiae deletion strains, locus YNL298W, strain CLA4, hits give low values): 1
- normalized growth (S. cerevisiae deletion strains, locus YNL307C, strain MCK1, hits give low values): 1.02
- normalized growth (S. cerevisiae deletion strains, locus YNL322C, strain KRE1 (second series), hits give low values): 1.01
- normalized growth (S. cerevisiae deletion strains, locus YNR049C, strain mso1, hits give low values): 1.01
- normalized growth (S. cerevisiae deletion strains, locus YNR052C, strain pop2, hits give low values): 1.01
- normalized growth (S. cerevisiae deletion strains, locus YOL006C, strain TOP1, hits give low values): 0.941
- normalized growth (S. cerevisiae deletion strains, locus YOL012C, strain htz1): 1.04
- normalized growth (S. cerevisiae deletion strains, locus YOL147C, strain pex11, hits give low values): 1.01
- normalized growth (S. cerevisiae deletion strains, locus YOR001W, strain rrp6, hits give low values): 0.969
- normalized growth (S. cerevisiae deletion strains, locus YOR061W, strain CKA2, hits give low values): 1.01
- normalized growth (S. cerevisiae deletion strains, locus YOR069W, strain VPS5, hits give low values): 1.01
- normalized growth (S. cerevisiae deletion strains, locus YOR070C, strain gyp1, hits give low values): 1
- normalized growth (S. cerevisiae deletion strains, locus YOR080W, strain dia2, hits give low values): 1.01
- normalized growth (S. cerevisiae deletion strains, locus YOR083W, strain WHI5, hits give low values): 1.05
- normalized growth (S. cerevisiae deletion strains, locus YOR106W, strain vam3, hits give low values): 1.04
- normalized growth (S. cerevisiae deletion strains, locus YOR136W, strain idh2, hits give low values): 1.02
- normalized growth (S. cerevisiae deletion strains, locus YOR144C, strain elg1, hits give low values): 1.01
- normalized growth (S. cerevisiae deletion strains, locus YOR184W, strain ser1, hits give low values): 1.06
- normalized growth (S. cerevisiae deletion strains, locus YOR231W, strain MKK1, hits give low values): 1
- normalized growth (S. cerevisiae deletion strains, locus YOR265W, strain rbl2, hits give low values): 1.01
- normalized growth (S. cerevisiae deletion strains, locus YOR270C, strain vph1, hits give low values): 0.944
- normalized growth (S. cerevisiae deletion strains, locus YOR290C, strain snf2, hits give low values): 1.01
- normalized growth (S. cerevisiae deletion strains, locus YOR316C, strain cot1, hits give low values): 1.01
- normalized growth (S. cerevisiae deletion strains, locus YPL051W, strain arl3, hits give low values): 0.99
- normalized growth (S. cerevisiae deletion strains, locus YPL078C, strain atp4, hits give low values): 1.01
- normalized growth (S. cerevisiae deletion strains, locus YPL106C, strain sse1, hits give low values): 1
- normalized growth (S. cerevisiae deletion strains, locus YPL240C, strain hsp82, hits give low values): 0.994
- normalized growth (S. cerevisiae deletion strains, locus YPL241C, strain CIN2, hits give low values): 1.01
- normalized growth (S. cerevisiae deletion strains, locus YPL256C, strain CLN2, hits give low values): 0.961
- normalized growth (S. cerevisiae deletion strains, locus YPR119W, strain clb2, hits give low values): 1.02
- normalized growth (S. cerevisiae deletion strains, locus YPR141C, strain kar3, hits give low values): 1.01
- normalized growth (S. cerevisiae deletion strains, locus YPR163C, strain tif3, hits give low values): 1.01
- normalized growth (S. cerevisiae deletion strains, locus YPR167C, strain met16, hits give low values): 1.02
- normalized growth (S. cerevisiae deletion strains, strain wtn01, hits give low values): 1.02
- normalized growth (S. cerevisiae strains, strain wild type, hits give low values): 1.01
